Source: PubChem BioAssay (NCATS)
Results filed as inconclusive are left out. A call without a number means that no potency is given here. Activity calls are given as the source filed them. Calls come from the whole dose curve; as a rule, active = well fitted inhibition curve with a large enough effect; inconclusive = small, poorly fitted or top-dose-only effect; inactive = no such curve, though single readings can be large or run the other way.

What follows are molecules tested against Thioredoxin reductase 1, cytoplasmic (Rattus norvegicus) (UniProt O89049) (assay: qHTS Assay for Inhibitors of Mammalian Selenoprotein Thioredoxin Reductase 1 (TrxR1) (AID 488773; note: nearly all actives have a fitted effect of over 40% in size)). Details: purified TrxR1 enzyme activity; Potency: inhibition; series mostly up to 57.1 µM.
Text: The selenoprotein thioredoxin reductase (TrxR; EC 1.8.1.9) is a FAD containing homodimeric pyridine nucleotide-disulfide oxidoreductase with many cellular roles. Together with NADPH and its prime substrate thioredoxin (Trx), the enzyme forms the core of the Trx system. The mammalian Trx system exerts a wide spectrum of functions including redox regulation, antioxidant defense, regulation of transcription factors as well as support of cell growth and replication. Many of these functions involve the reduction of Trx, which may subsequently reduce a number of different substrates including ribonucleotide reductase, peroxiredoxins or NFkB. Mammalian TrxR itself also has a broad substrate specificity, reducing both protein and non-protein substrates, including low molecular weight compounds such as dehydroascorbate, lipoic acid, ubiquinone, and juglone. In addition, several drugs in clinical use for anticancer treatment are indeed known to target TrxR1.
This BioAssay is a validation of an NADPH fluorescence-based, dual-purpose qHTS rTrxR1 assay designed to find potential inhibitors and substrates of rTrxR1. For this particular BioAssay, actives are potential inhibitors. See related BioAssay for substrate data deposition.
Assay protocol: 2 uL of reagents (buffer in column 4 as negative control and 90 nM rTrxR1 in columns 1-3 and 5-48) were dispensed into Greiner black solid-bottom 1,536-well assay plates, followed by 1 uL of NADPH (400 uM final concentration) to each well. The plates were centrifuged at 1000 rpm for 15 seconds and subsequently incubated for 5 min at room temperature (~22 deg C) to allow for rTrxR1 reduction. Compounds (23 nL) were then transferred via Kalypsys pin tool equipped with 1536-pin array (10 nL slotted pins, V&P Scientific, San Diego, CA). In addition, a duplicate 2-fold serial dilution of the control compounds auranofin, a known gold-based TrxR1 inhibitor, and juglone (5-hydroxy-1,4-naphthoquinone), a natural TrxR1 substrate, were pin-transferred to columns 2 and 3, respectively. After incubation for 15 min at room temperature (~22 deg C), 1 uL of selenite (400 uM final concentration) were dispensed to each well. The plate was immediately transferred to a ViewLux high-throughput CCD imager (PerkinElmer), wherein kinetic measurements of NADPH fluorescence (Ex 340 nm, Em 450 nm) were acquired (8 minute kinetic read, see Table 1). Read 1 was utilized to assess the capacity of a compound to serve as an rTrxR1 substrate, i.e. a decrease in NADPH fluorescence compared to the no-compound background is an indication of a substrate behavior for that particular compound. For inhibitory activity of a compound, delta values, computed as the difference in fluorescence intensity between the first and last reads of an 8-minute time kinetic window, were used. All reagents were diluted in an assay buffer consisting of 50 mM Tris-HCl, pH 7.5, 2 mM EDTA, and 0.01% Tween-20.
Throughout the screen, reagent bottle and all liquid lines were made light-tight to minimize reagent degradation. All screening operations were performed on a fully integrated robotic system (Kalypsys, San Diego, CA) containing one RX-130 and two RX-90 anthropomorphic robotic arms (Staubli, Duncan, SC). Library plates were screened starting from the lowest and proceeding to the highest concentration, and a 'double-pinning' step of the highest concentration was required to access higher concentrations of compounds. Vehicle-only plates, with DMSO being pin-transferred to the columns 5-48, were inserted uniformly at the beginning and the end of each library in order to monitor and record any shifts in the background, which can be affected by reagent dispensers or loss in enzyme activity over time. Screening data were corrected, normalized, and concentration-effect relationships were derived by using publicly-available curve fitting algorithms developed in-house (http://ncgc.nih.gov/pub/openhts).
Potency is the fitted concentration of half-maximal effect.

Thioredoxin reductase 1, cytoplasmic (Rattus norvegicus), sequence (O89049 whole entry, looked up): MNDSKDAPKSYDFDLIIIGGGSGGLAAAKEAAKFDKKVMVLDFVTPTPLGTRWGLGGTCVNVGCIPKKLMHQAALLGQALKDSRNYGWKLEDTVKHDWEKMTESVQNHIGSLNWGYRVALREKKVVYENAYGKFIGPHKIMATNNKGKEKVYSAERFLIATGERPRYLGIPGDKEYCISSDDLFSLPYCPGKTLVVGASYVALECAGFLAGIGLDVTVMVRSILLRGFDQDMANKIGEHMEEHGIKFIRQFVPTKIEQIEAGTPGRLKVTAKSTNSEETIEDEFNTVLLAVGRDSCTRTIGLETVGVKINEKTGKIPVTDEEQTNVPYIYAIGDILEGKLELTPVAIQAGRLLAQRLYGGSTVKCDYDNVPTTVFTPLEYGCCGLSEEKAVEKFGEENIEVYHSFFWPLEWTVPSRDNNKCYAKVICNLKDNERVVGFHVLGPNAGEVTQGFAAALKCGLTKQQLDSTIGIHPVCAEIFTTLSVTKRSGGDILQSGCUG

SMILES	Potency
CC(=O)OCC(=O)[C@@]1(O)CC[C@H]2[C@@H]3CCC4=CC(=O)CC[C@]4(C)[C@H]3C(=O)C[C@@]21C	inactive
C[C@]12C[C@H](O)[C@H]3[C@@H](CCC4=CC(=O)CC[C@@]43C)[C@@H]1CC[C@@H]2C(=O)CO	inactive
CNCCCC1c2ccccc2C=Cc2ccccc21	inactive
CN(C)CCC=C1c2ccccc2CCc2ccccc21	inactive
CC(C)(C)c1onc(OCP(=O)(O)O)c1CC(N)C(=O)O (stereo not given)	inactive
OCc1cc(C(O)CNCCCCCCOCCCCc2ccccc2)ccc1O (stereo not given)	inactive
C[C@](N)(Cc1ccc(O)cc1)C(=O)O	inactive
CC1=C(CC(=O)O)c2cc(F)ccc2/C1=C\c1ccc(S(C)(=O)=O)cc1	inactive
CC(C)(C(=O)O)c1ccc(C(O)CCCN2CCC(C(O)(c3ccccc3)c3ccccc3)CC2)cc1 (stereo not given)	inactive
CCN(CC)CCOC(=O)C1(C2CCCCC2)CCCCC1	inactive
COCCOC(=O)C1=C(C)NC(C)=C(C(=O)OC/C=C/c2ccccc2)C1c1cccc([N+](=O)[O-])c1 (stereo not given)	inactive
CC(C)(C)[C@]1(O)CCN2C[C@H]3c4ccccc4CCc4cccc(c43)[C@@H]2C1	inactive
Nc1ncnc2c1ncn2[C@@H]1O[C@H](CO)[C@@H](O)[C@H]1O	inactive
C=Cc1c(C)c2cc3[nH]c(cc4nc(cc5nc(cc1[nH]2)C(C)=C5CCC(=O)O)C(CCC(=O)O)=C4C)c(C)c3C=C	13.4 µM (active)
O=C1N=C(O)CN1/N=C/c1ccc(-c2ccc([N+](=O)[O-])cc2)o1	inactive
CN(C)CC[C@@H](c1ccc(Cl)cc1)c1ccccn1	inactive
CCN(CC)CCCC(C)Nc1c2ccc(Cl)cc2nc2ccc(OC)cc12 (stereo not given)	inactive
CCN(CC)CCNC(=O)c1cc(Cl)c(N)cc1OC	inactive
CC[C@H]1CN2CCc3cc(OC)c(OC)cc3[C@@H]2C[C@@H]1C[C@H]1NCCc2cc(OC)c(OC)cc21	inactive
NC(N)=NCCC[C@H](N)C(=O)O	inactive

SMILES	Potency
CN(C)CCCN1c2ccccc2Sc2ccc(Cl)cc21	inactive
C[C@]12CC[C@@H]3c4ccc(O)cc4CC[C@H]3[C@@H]1CCC2=O	inactive
CC(C(O)c1ccc(O)cc1)N1CCC(Cc2ccccc2)CC1 (stereo not given)	inactive
CCCCCCCCCCCCCCCC(=O)NCCO	inactive
CC(C)C(=O)c1c(C(C)C)nn2ccccc12	inactive
CCCn1cnc2c1c(=O)n(CCCCC(C)=O)c(=O)n2C	inactive
CN1CCN(C2Cc3ccccc3Sc3ccc(Cl)cc32)CC1 (stereo not given)	inactive
NC1CCN(c2cccc(Cl)n2)CC1	inactive
Cc1cc(N)c2ccccc2[n+]1CCCCCCCCCC[n+]1c(C)cc(N)c2ccccc21	inactive
C#CCN(C)Cc1ccccc1	inactive
CNC(=O)Oc1ccc2c(c1)[C@]1(C)CCN(C)[C@@H]1N2C	inactive
CSc1ccc2c(c1)C(N1CCN(C)CC1)Cc1ccccc1S2 (stereo not given)	inactive
CNCCC(Oc1ccc(C(F)(F)F)cc1)c1ccccc1 (stereo not given)	inactive
Nc1cc(=O)[nH]c(N)n1	inactive
CC(CN(C)C)CN1c2ccccc2CCc2ccccc21 (stereo not given)	inactive
CN(C)CCOC(C)(c1ccccc1)c1ccccn1 (stereo not given)	inactive
COc1ccc(Cl)cc1C(=O)NCCc1ccc(S(=O)(=O)NC(=O)NC2CCCCC2)cc1	inactive
CSc1ccc2c(c1)N(CCC1CCCCN1C)c1ccccc1S2 (stereo not given)	inactive
OCCN1CCN(CCCN2c3ccccc3Sc3ccc(Cl)cc32)CC1	inactive
NC(=O)c1ncn([C@@H]2O[C@H](CO)[C@@H](O)[C@H]2O)n1	inactive
